# Source: the supplement of paper PMC8728848
# Many of the other results were omitted from the sample, so the strongest signals are more common in it than they were.
# B1: ACA (Amaranthus caudatus) (protein)
# chain: MAGLPVIMCLKSNNNQKYLRYQSDNIQQYGLLQFSADKILDPLAQFEVEPSKTYDGLVHIKSRYTNKYLVRWSPNHYWITASANEPDENKSNWACTLFKPLYVEEGNMKKVRLLHVQLGHYTQNYTVGGSFVSYLFAESSQIDTGSKDVFHVIDWKSIFQFPKRYVTFKGNNGKYLGVITINQLPCLQFGYDNLNDPKVAHEMFVTSNGTICIKSTYMNKFWRLSTDDWILVDGNDPRETNEAAALFRSDVHDFNVISLLNMQKTWFIKRFTSGKPGFINCMNAATQNVDETAILEIIELGSNN
# How the values were obtained:
# Assay in all cases: glycan array binding signal (z-score within array); higher = stronger binding
# Settings in all cases: glycan notation: IUPAC condensed, linker removed
# [1] = molecular target: Fuc(a1-2)[GalNAc(a1-3)]Gal(b1-4)GlcNAc(b1-6)GalNAc
# How it was run: (§1)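 Glycan array binding is given as a within-array Z-score, which can be read as non-binding when negative. The arrays, 3228 of them, came from the Consortium for Functional Glycomics database and were retained only where the protein sequence was available. Z-scores were averaged across arrays of the same protein sequence at different concentrations or buffers and across linkers.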
# Fuc(a1-3)GlcNAc = molecular target: Fuc(a1-3)GlcNAc
# How it was run: as §1
# [2] = molecular target: Fuc(a1-3)[Gal(b1-4)]Glc6S
# How it was run: as §1
# [3] = molecular target: Gal(a1-3)Gal(b1-3)GlcNAc(b1-3)GalNAc
# How it was run: as §1
# [4] = molecular target: Gal(a1-3)Gal(b1-4)GlcNAc(b1-6)GalNAc
# How it was run: as §1
# [5] = molecular target: Gal(a1-3)Gal(b1-4)[Fuc(a1-3)]GlcNAc(b1-2)Man(a1-3)[Gal(a1-3)Gal(b1-4)[Fuc(a1-3)]GlcNAc(b1-2)Man(a1-6)]Man(b1-4)GlcNAc(b1-4)GlcNAc
# How it was run: as §1
# Gal(a1-3)GalNAc = molecular target: Gal(a1-3)GalNAc
# How it was run: as §1
# Gal(b1-3)Gal(b1-4)GlcNAc = molecular target: Gal(b1-3)Gal(b1-4)GlcNAc
# How it was run: as §1
# [6] = molecular target: Gal(b1-3)GalNAc(a1-3)[Fuc(a1-2)]Gal(b1-4)Glc
# How it was run: as §1
# [7] = molecular target: Gal(b1-3)GlcNAc(b1-2)[Gal(b1-3)GlcNAc(b1-6)]Man(a1-6)[Gal(b1-3)GlcNAc(b1-2)Man(a1-3)]Man(b1-4)GlcNAc(b1-4)GlcNAc
# How it was run: as §1
# [8] = molecular target: Gal(b1-3)GlcNAc(b1-3)GalNAc
# How it was run: as §1
# [9] = molecular target: Gal(b1-4)GalNAc(a1-3)[Fuc(a1-2)]Gal(b1-4)GlcNAc
# How it was run: as §1
# Gal(b1-4)GlcNAc(b1-2)Man = molecular target: Gal(b1-4)GlcNAc(b1-2)Man
# How it was run: as §1
# [10] = molecular target: Gal(b1-4)GlcNAc(b1-2)Man(a1-3)[Gal(b1-4)GlcNAc(b1-2)Man(a1-6)]Man(b1-4)GlcNAc(b1-4)[Fuc(a1-6)]GlcNAc
# How it was run: as §1
# [11] = molecular target: Gal(b1-4)GlcNAc(b1-2)Man(a1-6)Man(b1-4)GlcNAc(b1-4)GlcNAc
# How it was run: as §1
# [12] = molecular target: Gal(b1-4)GlcNAc(b1-3)Gal(b1-4)Glc
# How it was run: as §1
# [13] = molecular target: Gal(b1-4)GlcNAc(b1-3)Gal(b1-4)GlcNAc(b1-2)Man(a1-3)[Gal(b1-4)GlcNAc(b1-3)Gal(b1-4)GlcNAc(b1-2)Man(a1-6)]Man(b1-4)GlcNAc(b1-4)GlcNAc
# How it was run: as §1
# [14] = molecular target: Gal(b1-4)GlcNAc(b1-3)Gal(b1-4)GlcNAc(b1-2)Man(a1-3)[Gal(b1-4)GlcNAc(b1-3)Gal(b1-4)GlcNAc(b1-2)Man(a1-6)]Man(b1-4)GlcNAc(b1-4)[Fuc(a1-6)]GlcNAc
# How it was run: as §1
# [15] = molecular target: Gal(b1-4)GlcNAc(b1-3)Gal(b1-4)GlcNAc(b1-3)Gal(b1-4)GlcNAc(b1-2)Man(a1-3)[Gal(b1-4)GlcNAc(b1-3)Gal(b1-4)GlcNAc(b1-3)Gal(b1-4)GlcNAc(b1-2)Man(a1-6)]Man(b1-4)GlcNAc(b1-4)GlcNAc
# How it was run: as §1
# [16] = molecular target: Gal(b1-4)GlcNAc(b1-3)Gal(b1-4)GlcNAc(b1-3)[Gal(b1-4)GlcNAc(b1-3)Gal(b1-4)GlcNAc(b1-6)]GalNAc
# How it was run: as §1
# [17] = molecular target: Gal(b1-4)GlcNAc(b1-3)Gal(b1-4)GlcNAc(b1-6)[Gal(b1-3)]GalNAc
# How it was run: as §1
# [18] = molecular target: Gal(b1-4)GlcNAc(b1-3)[Fuc(a1-3)GlcNAc(b1-6)]Gal(b1-4)Glc
# How it was run: as §1
# Gal6S(b1-3)GlcNAc = molecular target: Gal6S(b1-3)GlcNAc
# How it was run: as §1
# Glc(a1-4)Glc = molecular target: Glc(a1-4)Glc
# How it was run: as §1
# [19] = molecular target: GlcA3S(b1-3)Gal(b1-4)GlcNAc(b1-2)Man
# How it was run: as §1
# [20] = molecular target: GlcNAc(b1-3)Gal(b1-4)GlcNAc(b1-3)Gal(b1-4)GlcNAc(b1-2)Man(a1-3)[GlcNAc(b1-3)Gal(b1-4)GlcNAc(b1-3)Gal(b1-4)GlcNAc(b1-2)Man(a1-6)]Man(b1-4)GlcNAc(b1-4)GlcNAc
# How it was run: as §1
# [21] = molecular target: GlcNAc(b1-3)Gal(b1-4)GlcNAc(b1-3)Gal(b1-4)GlcNAc(b1-3)Gal(b1-4)GlcNAc(b1-2)[GlcNAc(b1-3)Gal(b1-4)GlcNAc(b1-3)Gal(b1-4)GlcNAc(b1-3)Gal(b1-4)GlcNAc(b1-6)]Man(a1-6)[GlcNAc(b1-3)Gal(b1-4)GlcNAc(b1-3)Gal(b1-4)GlcNAc(b1-3)Gal(b1-4)GlcNAc(b1-2)Man(a1-3)]Man(b1-4)GlcNAc(b1-4)[Fuc(a1-6)]GlcNAc
# How it was run: as §1
# Kdn(a2-3)Gal(b1-4)Glc = molecular target: Kdn(a2-3)Gal(b1-4)Glc
# How it was run: as §1
# [22] = molecular target: Man(a1-3)[Man(a1-6)]Man(a1-6)[Man(a1-2)Man(a1-3)]Man(b1-4)GlcNAc(b1-4)GlcNAc
# How it was run: as §1
# [23] = molecular target: Neu5Ac(a2-3)Gal(b1-3)GlcNAc(b1-2)Man(a1-3)[GlcNAc(b1-4)][Neu5Ac(a2-3)Gal(b1-3)GlcNAc(b1-2)Man(a1-6)]Man(b1-4)GlcNAc(b1-4)GlcNAc
# How it was run: as §1
# [24] = molecular target: Neu5Ac(a2-3)Gal(b1-3)[GlcNAc(b1-6)]GalNAc
# How it was run: as §1
# [25] = molecular target: Neu5Ac(a2-3)Gal(b1-4)GlcNAc(b1-2)Man(a1-3)[Neu5Ac(a2-6)Gal(b1-4)GlcNAc(b1-2)Man(a1-6)]Man(b1-4)GlcNAc(b1-4)GlcNAc
# How it was run: as §1
# [26] = molecular target: Neu5Ac(a2-3)Gal(b1-4)GlcNAc(b1-3)Gal(b1-4)GlcNAc(b1-2)Man(a1-3)[Neu5Ac(a2-3)Gal(b1-4)GlcNAc(b1-3)Gal(b1-4)GlcNAc(b1-2)Man(a1-6)]Man(b1-4)GlcNAc(b1-4)GlcNAc
# How it was run: as §1
# [27] = molecular target: Neu5Ac(a2-3)Gal(b1-4)GlcNAc(b1-3)Gal(b1-4)GlcNAc(b1-3)Gal(b1-4)GlcNAc(b1-2)Man(a1-3)[Neu5Ac(a2-3)Gal(b1-4)GlcNAc(b1-3)Gal(b1-4)GlcNAc(b1-3)Gal(b1-4)GlcNAc(b1-2)Man(a1-6)]GalNAc
# How it was run: as §1
# [28] = molecular target: Neu5Ac(a2-3)Gal(b1-4)GlcNAc(b1-3)[Neu5Ac(a2-3)Gal(b1-4)GlcNAc(b1-6)]GalNAc
# How it was run: as §1
# [29] = molecular target: Neu5Ac(a2-3)Gal(b1-4)GlcNAc(b1-6)[Gal(b1-3)]GalNAc
# How it was run: as §1
# [30] = molecular target: Neu5Ac(a2-3)Gal(b1-4)GlcNAc6S
# How it was run: as §1
# [31] = molecular target: Neu5Ac(a2-3)[GalNAc(b1-4)]Gal(b1-4)GlcNAc
# How it was run: as §1
# [32] = molecular target: Neu5Ac(a2-6)Gal(b1-4)GlcNAc(b1-3)Gal(b1-4)GlcNAc(b1-3)Gal(b1-4)GlcNAc(b1-2)Man(a1-3)[Neu5Ac(a2-6)Gal(b1-4)GlcNAc(b1-3)Gal(b1-4)GlcNAc(b1-3)Gal(b1-4)GlcNAc(b1-2)Man(a1-6)]GalNAc
# How it was run: as §1
# [33] = molecular target: Neu5Ac(a2-6)Gal(b1-4)GlcNAc(b1-3)Gal(b1-4)GlcNAc(b1-3)[Neu5Ac(a2-6)Gal(b1-4)GlcNAc(b1-3)Gal(b1-4)GlcNAc(b1-6)]GalNAc
# How it was run: as §1
# [34] = molecular target: Neu5Ac(a2-6)Gal(b1-4)GlcNAc(b1-3)Gal(b1-4)[Fuc(a1-3)]GlcNAc(b1-3)Gal(b1-4)[Fuc(a1-3)]GlcNAc
# How it was run: as §1
# [35] = molecular target: Neu5Ac(a2-8)Neu5Ac(a2-3)Gal(b1-4)Glc
# How it was run: as §1
# [36] = molecular target: Neu5Gc(a2-3)Gal(b1-4)GlcNAc(b1-3)Gal(b1-4)GlcNAc(b1-2)Man(a1-3)[Neu5Gc(a2-3)Gal(b1-4)GlcNAc(b1-3)Gal(b1-4)GlcNAc(b1-2)Man(a1-6)]Man(b1-4)GlcNAc(b1-4)GlcNAc
# How it was run: as §1
# [37] = molecular target: Neu5Gc(a2-3)Gal(b1-4)[Fuc(a1-3)]GlcNAc
# How it was run: as §1
# [38] = molecular target: Neu5Gc(a2-6)Gal(b1-4)GlcNAc
# How it was run: as §1
binder,measurement,setting,value
B1,glycan array binding signal (z-score),[1],-0.116
same,glycan array binding signal (z-score),Fuc(a1-3)GlcNAc,-0.103
same,glycan array binding signal (z-score),[2],0.058
same,glycan array binding signal (z-score),[3],-0.395
same,glycan array binding signal (z-score),[4],-0.246
same,glycan array binding signal (z-score),[5],-0.878
same,glycan array binding signal (z-score),Gal(a1-3)GalNAc,0.156
same,glycan array binding signal (z-score),Gal(b1-3)Gal(b1-4)GlcNAc,0.13
same,glycan array binding signal (z-score),[6],-0.399
same,glycan array binding signal (z-score),[7],-0.184
same,glycan array binding signal (z-score),[8],0.052
same,glycan array binding signal (z-score),[9],-0.471
same,glycan array binding signal (z-score),Gal(b1-4)GlcNAc(b1-2)Man,-0.376
same,glycan array binding signal (z-score),[10],0.193
same,glycan array binding signal (z-score),[11],-0.378
same,glycan array binding signal (z-score),[12],-0.12
same,glycan array binding signal (z-score),[13],4.74
same,glycan array binding signal (z-score),[14],3.63
same,glycan array binding signal (z-score),[15],5.84
same,glycan array binding signal (z-score),[16],5.24
same,glycan array binding signal (z-score),[17],3.84
same,glycan array binding signal (z-score),[18],0.71
same,glycan array binding signal (z-score),Gal6S(b1-3)GlcNAc,-0.469
same,glycan array binding signal (z-score),Glc(a1-4)Glc,0.351
same,glycan array binding signal (z-score),[19],-0.456
same,glycan array binding signal (z-score),[20],3.43
same,glycan array binding signal (z-score),[21],0.586
same,glycan array binding signal (z-score),Kdn(a2-3)Gal(b1-4)Glc,-0.204
same,glycan array binding signal (z-score),[22],6.44
same,glycan array binding signal (z-score),[23],-0.413
same,glycan array binding signal (z-score),[24],-0.266
same,glycan array binding signal (z-score),[25],-0.42
same,glycan array binding signal (z-score),[26],3.13
same,glycan array binding signal (z-score),[27],9.87
same,glycan array binding signal (z-score),[28],0.132
same,glycan array binding signal (z-score),[29],0.029
same,glycan array binding signal (z-score),[30],-0.219
same,glycan array binding signal (z-score),[31],-0.069
same,glycan array binding signal (z-score),[32],3.17
same,glycan array binding signal (z-score),[33],4.69
same,glycan array binding signal (z-score),[34],0.326
same,glycan array binding signal (z-score),[35],-0.424
same,glycan array binding signal (z-score),[36],1.25
same,glycan array binding signal (z-score),[37],-0.167
same,glycan array binding signal (z-score),[38],-0.372
